Measured values: the supplement of paper PMC10338343
± gives the standard deviation.

How the values were obtained:
[1] = tested on: MILI (PIWIL2) piRISC loaded with piRNA #1 (26 nt); experiment: pre-steady-state target cleavage rate (min^-1); guide: piRNA #1 5'p-UGAGGUAGUAGGUUGUAUAGUAUCCA; higher = faster piRNA-guided slicing of the target; conditions: auxiliary factor: 500 nM mouse GTSF1
Summary of the method: (§1)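 In Cleave-'n-Seq, a transcribed, DNA-blocked target RNA library (0.1 nM) was combined with 1 nM active affinity-purified piRISC bearing one synthetic guide, with or without 500 nM GTSF1 partner protein. Reactions ran in HEPES–potassium acetate buffer at 33 °C for 0–8 or 0–960 min. Uncleaved targets were sequenced and normalised to depth and to weakly complementary targets, three trials were pooled, and k3 was capped at 0.0001 min^-1. The pre-steady-state cleavage rate was obtained by fitting a burst-and-steady-state model.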

[2] = tested on: EfPiwi piRISC loaded with piRNA #1 (26 nt); experiment: pre-steady-state target cleavage rate (min^-1); auxiliary factor: 500 nM Ephydatia muelleri Gtsf1; guide: piRNA #1 5'p-UGAGGUAGUAGGUUGUAUAGUAUCCA; MIWI and MILI are mouse PIWI proteins and EfPiwi is from a freshwater sponge; tags in brackets are library labels; higher = faster piRNA-guided slicing of the target
Summary of the method: as §1

Sequence | pre-steady-state target cleavage rate [1] | pre-steady-state target cleavage rate [2]
GGAGACGAUACUAUACAACCAACUACCUCA | 0.00952 ± 0.004 | 0.00552 ± 0.0017
GGAGACCGUACUAUACAACCUACUACCUCA | 0.157 ± 0.021 | 0.156 ± 0.049
GGAGACCAUACUAUACAACGUACUACCUCA | 0.0191 ± 0.0046 | 0.00482 ± 0.0015
GGAGACCUAUCUAUACAACCUACUACCUCCA | 0.0927 ± 0.0097 | 0.0208 ± 0.0083
GGAGUGCAUACUAUUCAACCUACUACCUCA | 0.182 ± 0.011 | 0.00471 ± 0.0042
GGAGACGAUACUUUACAACCUACUACCUGA | 0.117 ± 0.021 | 0.00356 ± 0.0024
GGAGAGGUUACUAUACAACCUACUACCUCA | 0.197 ± 0.014 | 0.0625 ± 0.025
GGAGAGGAUACAUAACAACCUACUACCUCA | 0.123 ± 0.011 | 0.00445 ± 0.004
GGAGACCUAUCUAUACAACCUGCUACCUCA | 0.0162 ± 0.0048 | 0.00697 ± 0.0045
GGAGACCUAACUAUACAACCUGCUACCUCA | 0.0157 ± 0.0084 | 0.0127 ± 0.005
GGAGAGGAUACUAUUCAACCUACUACGUCA | 0.0602 ± 0.0084 | 0.00309 ± 0.0023
GGAGUCGAUACUAAACAACCUACUACCUCA | 0.183 ± 0.015 | 0.00865 ± 0.0048
GGAGACCAUACUAUUCAACCUACUACCUCA | 0.189 ± 0.016 | 0.0056 ± 0.0032
GGAGUGGAUAAUAUACAACCUACUACCUCA | 0.168 ± 0.011 | 0.0105 ± 0.0047
GGAGACGAUACUAUACAACCUACUACGAGA | 0.11 ± 0.034 | 0.00501 ± 0.0017
GGAGACCAUAGAUUACAACCUACUACCUCA | 0.0355 ± 0.0071 | 0.00655 ± 0.0034
GGAGUGGAUACUAUCACAACCUACUACCUCA | 0.199 ± 0.013 | 0.0265 ± 0.011
GGAGUGGAUAGUAUACAAGCUACUACCUCA | 0.0697 ± 0.01 | 0.00224 ± 0.0021
GGAGACCUAUCAUUACAACCUACUACCUCA | 0.0146 ± 0.0049 | 0.00563 ± 0.0035
GGAGUGGAUACUAUACAACCUACUACCCA | 0.0544 ± 0.013 | 0.00631 ± 0.0022
GGAGAGGAUACUAUACAUCGUACUACCUCA | 0.0374 ± 0.0069 | 0.00364 ± 0.0019
GGAGACCUUACUAUACAACCUACUACCAUCA | 0.162 ± 0.024 | 0.00369 ± 0.0024
GGAGACCAUACUAUACAACCUAUCUACCUCA | 0.0997 ± 0.014 | 0.00419 ± 0.0028
GGAGAGGAUGCUAUACAACCUACUACCUCA | 0.151 ± 0.018 | 0.00971 ± 0.006
GGAGACCAUACUGAUACAACCUACUACCUCA | 0.112 ± 0.014 | 0.0368 ± 0.013
GGAGUGGAUACUAUACAACGUACUUCCUCA | 0.0153 ± 0.0037 | 0.00364 ± 0.0017
GGAGUGGAUACUAAACAACCAACUACCUCA | 0.007 ± 0.0021 | 0.0031 ± 0.0017
GGAGACCACUACUAUACAACCUACUACCUCA | 0.149 ± 0.016 | 0.0313 ± 0.014
GGAGUGGAUACCUAUACAACCUACUACCUCA | 0.0993 ± 0.019 | 0.0485 ± 0.018
GGAGACGAUACUAUUCAACCUACUACGUCA | 0.0915 ± 0.011 | 0.00311 ± 0.0016
